Source: PubChem
Rows were chosen to be rich in hits. Some 4% of all compounds tested hit in one or more screens of this group.
KKLEB cytotox – counter-screen for CF NF-kB inhibitors: cytotoxicity; KKLEB CF airway cells viability, ATPlite luminescence, overnight; stronger effect = lower value; cells stimulated with P. aeruginosa culture filtrate; activity change (cytotoxicity), % at 5 µM; hit rate 0.36% among 360,000; AID 602141;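 active means corrected activity change at or below -50% at 5 µM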
CF NFkB block – blocks PAF-induced NF-kB reporter in cystic fibrosis cells; hit rate 0.86% among 360,000; AID 588850; KKLEB NF-kB-GFP reporter, GFP fluorescence overnight; inhibition, % at 5 µM;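 active means at least 50% inhibition at 5 µM, scaled per plate between neutral and stimulator controls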;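 further: PAF is a Pseudomonas aeruginosa culture filtrate used as stimulus; plate controls were PAF-stimulated DMSO wells for no effect and unstimulated DMSO wells for full effect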
TWEAK Fn14 block – TWEAK-Fn14 signaling inhibition | TWEAK-stimulated Fn14 reporter cells, luciferase luminescence, 8 h | inhibition, % at 10 µM | hit rate 2% among 360,000; in the data active means inhibition above about 50%
TROY signal inh – TROY signaling inhibition | hit rate 0.98% among 360,000 | Q293 LMP1-TROYcd NF-kB luciferase reporter, 4 h | AID 1347056 | inhibition, % at 10 µM;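 active means compounds whose plate-normalised and pattern-corrected inhibition of the luciferase reporter signal at the single screening dose is 50% or more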
HIF-2a inh – blocks HIF-2a reporter activity; 786-0 RCC cells HIF-2a reporter, luciferase luminescence, overnight; inhibition, % at 18.8 µM; hit rate 0.72% among 360,000;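 active means inhibition of the luminescence signal of 40% or more relative to plate controls, in a single-dose primary screen at 18.75 µM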
Peg3 prom inh – inhibitors of Peg3 promoter; inhibition, % at 20 µM; AID 588405; HeLa PEG-Prom luciferase reporter, luminescence, overnight; hit rate 1.7% among 360,000;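 active means inhibition of at least 50% at 20 µM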
Active calls of the source: *; nt = not tested or not shown.

SMILES | KKLEB cytotox | CF NFkB block | TWEAK Fn14 block | TROY signal inh | HIF-2a inh | Peg3 prom inh
CN1CCc2cc3c(c4c2[C@H]1[C@H](O)c1ccccc1-4)OCO3 | 8.1 | -348.9 | -28.2 | -34.0 | 31.9 | 65.5*
N#Cc1cc2c(nc1SCC(=O)N1CCOCC1)CCCCC2 | 5.4 | -9.3 | 94.9* | 80.8* | -34.3 | -19.6
CC1(C)CC(=O)C2=C(C1)NC1=C(C(=O)c3ccccc31)C2c1ccccc1 (stereo not given) | 7.7 | -2.7 | 63.7* | 1.7 | 31.1 | 5.7
Cc1c(C(C)(C)C)sc(=NC(=O)c2ccccc2O)n1C | -8.7 | 20.1 | 46.8 | 55.7* | -247.1 | -295.0
CC[n+]1ccccc1/C=C/Nc1ccccc1 | 6.5 | 12.0 | 0.9 | 6.4 | 15.9 | 24.4
CC1CCCCN1S(=O)(=O)c1ccc(C(=O)Nc2ccccc2-c2nc3ccccc3[nH]2)cc1 (stereo not given) | -4.4 | 21.9 | 53.0* | 25.6 | 10.0 | 43.4
O=[N+]([O-])c1cccc(-c2nc(-c3cccs3)c(-c3cccs3)[nH]2)c1 | -8.7 | 9.1 | 57.9* | 19.4 | -2.9 | 13.1
CCN(CC)CCCN(Cc1cc2cc3c(cc2[nH]c1=O)OCCO3)C(=O)Nc1ccccc1 | -1.1 | -2.5 | 36.9 | 78.0* | 5.3 | 6.8
O=C(CN1C(=O)COCC1=O)N1CCOCC1 | 7.3 | 5.1 | 1.1 | 7.2 | 12.8 | 4.2
Cc1cccc(OCCOC(=O)C2CCN(S(=O)(=O)c3ccc(C)c(C)c3)CC2)c1 | 7.1 | -25.5 | -5.9 | 17.1 | 3.2 | 1.1
CC(C)(C)c1ccc2c(c1)N(CC(=O)N1CCOCC1)C(=O)CO2 | 7.8 | -9.6 | -5.0 | 4.5 | 2.7 | 5.0
CCCCNC(=O)C1(C)CCCCN1C(=O)c1ccc(F)c(C)c1 (stereo not given) | -2.4 | 14.2 | -9.0 | -15.8 | 17.9 | -1.6
NC(=O)c1nsc(C(=O)N(CC(=O)NCc2ccccc2)c2cccc(F)c2)c1N | 4.4 | -14.4 | -5.8 | 4.7 | 9.3 | 18.2
COc1cccc(CNc2ncnc3cc(OC)c(OC)cc23)c1 | 0.9 | 8.5 | 5.0 | 9.4 | 22.0 | 20.7
CCCCOc1ccc(C(C)NC(=O)CCS(=O)(=O)Cc2ccc(Cl)cc2)cc1 (stereo not given) | -0.6 | 4.7 | -7.2 | 8.5 | 13.0 | 20.2
Cc1[nH]c2ccccc2c1C(=O)CN1CCCCC1C (stereo not given) | 1.0 | 4.0 | 79.4* | nt | 6.1 | 0.8
COc1cc(C2c3cc4c(cc3OC(NNC(N)=S)C2C)OCO4)cc(OC)c1OC (stereo not given) | -22.0 | 43.8 | -8.2 | 24.9 | 20.8 | -9.8
CC(=O)c1ccc2c(c1)N(CCCN1CCC(CCO)CC1)c1ccccc1S2 | 1.2 | -3.0 | -24.7 | 2.5 | -12.0 | 10.8
COc1ccc(OCC(=O)Nc2ccc3c(c2)nc(CCN2CCN(c4ccccn4)CC2)n3C)cc1 | 25.3 | -27.3 | 4.7 | 31.1 | -5.0 | 6.4
O=C(CCCc1ccccn1)c1ccccc1 | -23.3 | 14.7 | 83.6* | 43.2 | -47.6 | -71.9
COc1ccccc1N(CC(=O)NCc1ccc2c(c1)OCO2)C(=O)CCC(=O)Nc1nccs1 | 1.1 | 2.7 | -19.5 | -1.0 | 8.4 | 17.0
CCOC(=O)C1CCN(C(=O)COC(=O)c2ccccc2OCC)CC1 | 1.3 | 9.6 | 6.0 | -13.8 | 6.9 | 1.1
COc1cc(CNCc2ccccc2Cl)ccc1OCC(=O)NC1CCCCC1 | 21.6 | -12.1 | 86.1* | 4.1 | 7.2 | 17.5
Cc1ccc(Nc2nc(N)c3ccccc3n2)cc1C | -54.4* | -3.1 | 68.4* | 26.5 | -26.4 | -19.8
CC(OC(=O)C1=COCCO1)C(=O)NC1CCCCC1C (stereo not given) | 22.7 | -19.0 | -8.4 | 2.2 | 7.6 | -27.4
SMILES | KKLEB cytotox | CF NFkB block | TWEAK Fn14 block | TROY signal inh | HIF-2a inh | Peg3 prom inh
N#Cc1c(NC(=O)Cn2c(=O)oc3ccccc32)oc(-c2ccccc2)c1-c1ccccc1 | -2.2 | 9.0 | -14.1 | 68.1* | 8.9 | 40.8
O=C(CSc1nc2ccc(NC(=O)CSc3nnnn3-c3ccccc3)cc2s1)Nc1ccccc1 | -65.4* | 61.2* | -69.9 | 14.6 | -7.3 | 34.6
COc1ccc(NC(=O)COC(=O)/C=C/C(=O)OCC(=O)Nc2ccc(OC)c(Cl)c2)cc1Cl | -8.3 | -22.1 | 38.5 | -11.4 | 21.5 | 56.2*
CCOC(=O)c1cnc2ccccc2c1Nc1ccc2c(c1)OCCO2 | 10.5 | -15.0 | 91.9* | 77.0* | 32.2 | 21.2
Cc1cc(C)n(C(C[N+](=O)[O-])c2ccc(Cl)cc2)n1 (stereo not given) | 4.7 | -5.6 | 19.5 | -13.5 | 22.6 | 99.5*
O=C(NC[C@@H]1CC[C@@H](Cc2ccc(-c3ccccc3)cc2)O1)Nc1ccc(Br)cc1 | 1.5 | -9.1 | 40.0 | -22.5 | -50.4 | -26.9
COc1cccc(/C=N/n2c(N)c(S(=O)(=O)c3cccs3)c3nc4ccccc4nc32)c1 | -3.7 | -10.6 | 11.8 | 0.4 | 5.7 | 19.0
CNS(=O)(=O)c1cc(NC(=O)c2cncn2-c2ccccc2)ccc1C | -10.0 | 2.3 | 78.7* | 11.4 | -4.1 | 0.2
COc1ccc(C(=O)CN2C(=O)c3ccccc3S2(=O)=O)cc1Br | -2.9 | -20.2 | 62.3* | 35.2 | 3.3 | 5.0
CCOc1ccccc1OCC(=O)NNC(=O)Cn1cnc2c1c(=O)n(C)c(=O)n2C | 7.9 | -20.0 | -7.5 | 13.2 | 25.3 | -1.5
O=[N+]([O-])c1ccc2nn(Cc3ccccc3)cc2c1 | -6.5 | -11.2 | -1.9 | -10.2 | -15.6 | -8.2
COc1cccc(/C=C/C(=O)N2CCN(S(=O)(=O)c3ccccc3)CC2)c1OC | -2.9 | 6.6 | 73.4* | -18.4 | -18.5 | 7.0
COc1ccccc1-c1cn[nH]c1-c1ccc(OCc2ccccc2)cc1O | 7.8 | 4.8 | 2.5 | 19.9 | 22.9 | 35.1
CC(C)(C)c1cc(=O)[nH]c(SCc2ccccc2)n1 | 4.8 | 7.4 | 12.2 | 45.2 | 5.9 | 17.5
O=C(CSc1nnc(NC2CCCCC2)s1)Nc1ccc2c(c1)C(=O)c1ccccc1C2=O | 7.6 | -42.1 | 18.6 | -33.1 | -276.4 | -187.2
O=C(CSc1ccc(Br)cc1)N1CCN(C(=O)c2ccco2)CC1 | -2.1 | 2.1 | 12.5 | -7.7 | -2.9 | 9.6
COCCCn1c(C)nnc1SCc1ccc(C(C)(C)C)cc1 | -9.3 | 2.9 | -8.4 | -1.1 | 15.8 | 15.7
CCc1ccc2[nH]c(=O)c(CN(CCN3CCCC3)C(=O)NC3CCCCC3)cc2c1 | 8.8 | -17.4 | 85.5* | nt | -6.5 | -9.3
NC(Cc1ccc(Cl)cc1)c1csc(Nc2ccc(C(=O)c3ccccc3)cc2)n1 (stereo not given) | 8.5 | 8.6 | 31.5 | 21.4 | 1.8 | 97.0*
C/C(=C\c1cccc(Cl)c1Cl)C(=O)c1c(C)cc(C)[nH]c1=O | 0.7 | -5.1 | 72.4* | 21.2 | 9.7 | 8.7
COc1ccc(C2=Nn3c(nnc3-c3ccccn3)SC2)cc1OC | -11.2 | 13.9 | -1.1 | -2.6 | 15.3 | 14.7
